Reference: the supplement of paper PMC3545927
This is one part of the list. No count for the full screen is at hand.

B1: HC1710 (peptide)
chain: CAMEVCSQHLAGNASASA
B2: HC21 (peptide)
chain: CAMEECAQHLAGNASASA
B3: HC969 (peptide)
chain: CATLHGPTPLAGNASASA
B4: FS-2847 (peptide)
chain: CARYARKIEPAGNASASA
B5: HC1292 (peptide)
chain: CAEDEREISVAGNASASA
B6: FS-2594 (peptide)
chain: CARRKRRAPLAGNASASA
B7: FS-3262 (peptide)
chain: CARRKRHISVAGNASASA
B8: FS-1808 (peptide)
chain: CARYARWAGAAGNASASA
B9: FS-3060 (peptide)
chain: CARRQRRVPGAGNASASA
B10: FS-1809 (peptide)
chain: CARYHRDAGAAGNASASA
B11: HC39 (peptide)
chain: CAMEECQQHLAGNASASA
B12: HC561 (peptide)
chain: CALALPQRAYAGNASASA
B13: HC2162 (peptide)
chain: CAQVVTSTWVAGNASASA
B14: HC2168 (peptide)
chain: CAEWVTSTWVAGNASASA
B15: HC2044 (peptide)
chain: CAVVCCSISYAGNASASA
B16: FS-1828 (peptide)
chain: CARKKRREEKAGNASASA
B17: FS-2964 (peptide)
chain: CARKKREKKKAGNASASA
B18: FS-2961 (peptide)
chain: CARKKRADKKAGNASASA
B19: FS-2395 (peptide)
chain: CARKKRYDRKAGNASASA
B20: FS-2562 (peptide)
chain: CARKKRATHSAGNASASA
B21: FS-2270 (peptide)
chain: CARKKRSTKKAGNASASA
B22: HC1758 (peptide)
chain: CAMEECSQTLAGNASASA
B23: HC787 (peptide)
chain: CAVLNPSVAAAGNASASA
B24: FS-699 (peptide)
chain: CAPLKRFKRAAGNASASA
B25: FS-1047 (peptide)
chain: CAPKGRPKRAAGNASASA
B26: HC558 (peptide)
chain: CAPLLLLLLAAGNASASA
B27: HC1066 (peptide)
chain: CAILGGWVAAAGNASASA
B28: FS-847 (peptide)
chain: CAQGTRFKRAAGNASASA
B29: HC276 (peptide)
chain: CAREGNASRCAGNASASA
B30: FS-1248 (peptide)
chain: CAQLGRPKRCAGNASASA

Target: furin, P09958
Experiment: furin cleavage Z-score vs untreated control; higher = more cleavage, active = 3.5 or more, inactive = 1 or less, 8 variable residues between constant flanks
Protocol: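 Multiplexed peptide-cDNA fusion cleavage assay. 8-mer variable peptides flanked by constant Cys-Ala (N-term) and Ala-Gly-Asn-Ala-Ser-Ala-Ser-Ala (C-term) and conjugated to a cDNA oligonucleotide were bead-immobilised via the N-terminus. They were treated with purified furin at a 1:10 enzyme:substrate ratio in 50 mM HEPES pH 7.5, 1 mM CaCl2, 100 mM NaCl for 7.5, 15 or 30 min. Released cDNA was counted by next-generation sequencing, and log counts versus no-furin controls were lowess-adjusted and converted to robust Z-scores.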

furin, P09958, sequence (P09958 whole entry): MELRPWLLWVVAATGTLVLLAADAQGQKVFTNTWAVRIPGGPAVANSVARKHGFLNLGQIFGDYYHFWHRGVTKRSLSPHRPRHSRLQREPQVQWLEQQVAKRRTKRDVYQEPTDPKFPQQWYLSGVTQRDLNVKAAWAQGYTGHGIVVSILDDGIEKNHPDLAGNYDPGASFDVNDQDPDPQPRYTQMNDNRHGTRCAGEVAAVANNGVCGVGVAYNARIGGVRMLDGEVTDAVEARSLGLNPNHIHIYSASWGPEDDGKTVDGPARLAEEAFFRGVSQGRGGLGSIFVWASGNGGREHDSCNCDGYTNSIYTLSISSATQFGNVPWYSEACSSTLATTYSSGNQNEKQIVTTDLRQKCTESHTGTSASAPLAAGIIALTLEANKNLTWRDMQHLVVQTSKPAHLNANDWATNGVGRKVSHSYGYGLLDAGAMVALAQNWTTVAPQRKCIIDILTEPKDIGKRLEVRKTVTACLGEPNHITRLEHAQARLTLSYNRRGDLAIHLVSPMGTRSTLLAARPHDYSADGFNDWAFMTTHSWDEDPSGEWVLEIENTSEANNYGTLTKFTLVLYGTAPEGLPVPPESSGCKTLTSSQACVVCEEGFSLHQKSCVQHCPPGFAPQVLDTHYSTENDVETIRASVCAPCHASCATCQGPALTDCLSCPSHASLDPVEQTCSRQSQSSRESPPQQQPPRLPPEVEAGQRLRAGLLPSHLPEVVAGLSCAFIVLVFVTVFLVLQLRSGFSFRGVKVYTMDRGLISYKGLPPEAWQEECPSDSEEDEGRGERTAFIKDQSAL

Row | Sequence | furin cleavage Z-score (7.5 min) | furin cleavage Z-score (15 min) | furin cleavage Z-score (30 min)
1 | B1 | 0.136 (inactive) | 0.13 (inactive) | -0.0969 (inactive)
2 | B2 | -0.625 (inactive) | -0.0837 (inactive) | -0.768 (inactive)
3 | B3 | 0.77 (inactive) | 0.336 (inactive) | -0.402 (inactive)
4 | B4 | 0.34 (inactive) | 1.98 | 2.59
5 | B5 | 0.521 (inactive) | -0.358 (inactive) | 1.28
6 | B6 | 4.11 (active) | 6.31 (active) | 6.38 (active)
7 | B7 | 5.85 (active) | 5.59 (active) | 7.18 (active)
8 | B8 | 3.25 | 3.55 (active) | 4.67 (active)
9 | B9 | 0.752 (inactive) | 1.27 | 2.47
10 | B10 | 1.33 | 1.22 | 0.229 (inactive)
11 | B11 | 1.54 | 0.787 (inactive) | 2.55
12 | B12 | 0.0304 (inactive) | 1.97 | 1.07
13 | B13 | 0.38 (inactive) | 0.0342 (inactive) | 0.112 (inactive)
14 | B14 | 0.00297 (inactive) | 0.984 (inactive) | 0.871 (inactive)
15 | B15 | 0.197 (inactive) | -0.41 (inactive) | -0.348 (inactive)
16 | B16 | -0.326 (inactive) | 2.8 | 0.74 (inactive)
17 | B17 | -0.433 (inactive) | -0.316 (inactive) | 0.927 (inactive)
18 | B18 | 5 (active) | 6.53 (active) | 5.44 (active)
19 | B19 | 4.56 (active) | 7.7 (active) | 7.88 (active)
20 | B20 | 11.5 (active) | 12.2 (active) | 9.97 (active)
21 | B21 | 5.56 (active) | 7.13 (active) | 6.85 (active)
22 | B22 | 0.0304 (inactive) | 0.61 (inactive) | 0.799 (inactive)
23 | B23 | -0.311 (inactive) | -0.0498 (inactive) | -0.157 (inactive)
24 | B24 | 12.2 (active) | 12 (active) | 9.3 (active)
25 | B25 | 11.3 (active) | 13.3 (active) | 9.54 (active)
26 | B26 | -0.475 (inactive) | -2.1 (inactive) | 0.488 (inactive)
27 | B27 | -0.934 (inactive) | -0.574 (inactive) | -1.27 (inactive)
28 | B28 | 11.1 (active) | 10.3 (active) | 8.39 (active)
29 | B29 | -0.0161 (inactive) | -0.511 (inactive) | -0.0787 (inactive)
30 | B30 | 8.77 (active) | 10.3 (active) | 8.22 (active)
